Laboratory results taken from article PMC7862700, “An all-to-all approach to the identification of sequence-specific readers for epigenetic DNA modifications on cytosine”.

Tests used:
Assay in all cases: DAPPL (digital affinity profiling via proximity ligation, sequencing); 10 mM Tris-HCl pH 7.5, 50 mM NaCl, 1 mM DTT, 4% glycerol, room temperature, 30 min; GST-TFs on glutathione beads, 16-mer random dsDNA library, 0.1% formaldehyde crosslink after washing; high values mean tight binding
Conditions in all cases: protein: recombinant; tags: N-terminal GST; dsDNA, one strand shown
FLI1 = target: T1, FLI1 (Homo sapiens, UniProt Q01543 1-452)
T1 sequence: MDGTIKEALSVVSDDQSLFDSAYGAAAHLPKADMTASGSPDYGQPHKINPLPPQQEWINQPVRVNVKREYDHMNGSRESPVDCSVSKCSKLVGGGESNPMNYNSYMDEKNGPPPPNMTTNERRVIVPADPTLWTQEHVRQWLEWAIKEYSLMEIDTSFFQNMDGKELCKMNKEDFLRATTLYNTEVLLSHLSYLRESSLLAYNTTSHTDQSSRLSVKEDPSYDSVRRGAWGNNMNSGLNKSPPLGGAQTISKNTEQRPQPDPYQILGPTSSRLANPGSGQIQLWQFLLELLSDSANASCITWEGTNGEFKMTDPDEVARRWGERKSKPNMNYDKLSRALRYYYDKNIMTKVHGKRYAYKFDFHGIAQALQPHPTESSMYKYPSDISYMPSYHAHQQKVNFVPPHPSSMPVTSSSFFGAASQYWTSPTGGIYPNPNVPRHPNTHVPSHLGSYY
Summary of the method: (§1)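 GST fusions of human transcription factors were expressed in yeast and captured with glutathione beads. Once given DNA barcodes and pooled alongside a tag-only sample, they were incubated for 30 min at room temperature with 200 nmole of a random double-stranded 16-mer DNA library in Tris/NaCl/DTT/glycerol buffer, then washed, crosslinked (0.1% formaldehyde), proximity-ligated, PCR-amplified and sequenced on an Illumina NextSeq500. The binding signal of each hexamer is its read frequency for a factor divided by its frequency for the tag-only sample.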

ELK1 = target: T2, ELK1 (Homo sapiens, UniProt P19419 1-428)
T2 sequence: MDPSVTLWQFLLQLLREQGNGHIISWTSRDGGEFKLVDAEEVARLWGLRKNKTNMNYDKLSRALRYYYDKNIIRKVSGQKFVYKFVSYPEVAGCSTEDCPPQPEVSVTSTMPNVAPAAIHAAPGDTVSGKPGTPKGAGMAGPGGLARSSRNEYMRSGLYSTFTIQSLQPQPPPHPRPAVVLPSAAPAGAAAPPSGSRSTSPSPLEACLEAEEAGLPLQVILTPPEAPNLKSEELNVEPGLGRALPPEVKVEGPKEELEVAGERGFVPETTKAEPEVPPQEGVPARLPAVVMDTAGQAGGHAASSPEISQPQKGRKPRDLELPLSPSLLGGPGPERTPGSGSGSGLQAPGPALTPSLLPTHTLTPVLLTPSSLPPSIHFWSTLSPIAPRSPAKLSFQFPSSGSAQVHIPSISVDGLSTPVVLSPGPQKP
Summary of the method: as §1

GABPA = target: T3, GABPA (Homo sapiens, UniProt Q06546 1-454)
T3 sequence: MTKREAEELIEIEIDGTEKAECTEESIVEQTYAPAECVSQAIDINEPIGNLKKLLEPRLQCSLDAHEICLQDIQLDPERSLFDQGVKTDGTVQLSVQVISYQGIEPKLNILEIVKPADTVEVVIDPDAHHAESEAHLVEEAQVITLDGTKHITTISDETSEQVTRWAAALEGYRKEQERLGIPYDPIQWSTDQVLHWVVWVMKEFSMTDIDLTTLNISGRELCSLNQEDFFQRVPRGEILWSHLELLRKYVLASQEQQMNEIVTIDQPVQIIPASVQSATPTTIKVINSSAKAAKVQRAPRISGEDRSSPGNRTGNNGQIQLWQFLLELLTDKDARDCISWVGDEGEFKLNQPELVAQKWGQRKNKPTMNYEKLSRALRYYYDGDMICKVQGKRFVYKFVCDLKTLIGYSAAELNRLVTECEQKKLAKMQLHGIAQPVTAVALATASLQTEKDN
Summary of the method: as §1

ERG = target: T4, ERG (Homo sapiens, UniProt P11308 1-479)
T4 sequence: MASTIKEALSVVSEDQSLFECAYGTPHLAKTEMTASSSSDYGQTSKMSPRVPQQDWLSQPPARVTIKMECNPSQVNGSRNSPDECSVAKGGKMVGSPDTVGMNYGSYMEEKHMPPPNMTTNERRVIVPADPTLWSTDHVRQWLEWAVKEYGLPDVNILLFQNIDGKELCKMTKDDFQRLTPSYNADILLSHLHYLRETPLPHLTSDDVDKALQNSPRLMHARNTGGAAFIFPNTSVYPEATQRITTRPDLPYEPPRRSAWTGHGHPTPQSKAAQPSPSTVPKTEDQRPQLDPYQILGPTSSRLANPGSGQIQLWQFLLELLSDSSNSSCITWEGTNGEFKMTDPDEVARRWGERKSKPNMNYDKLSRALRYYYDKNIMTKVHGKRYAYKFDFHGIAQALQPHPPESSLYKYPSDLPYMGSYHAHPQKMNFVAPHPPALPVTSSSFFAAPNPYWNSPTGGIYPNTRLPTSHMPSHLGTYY
Summary of the method: as §1

ELF1 = ELF1 (Homo sapiens, UniProt P32519 1-619)
ELF1, sequence (P32519 whole entry): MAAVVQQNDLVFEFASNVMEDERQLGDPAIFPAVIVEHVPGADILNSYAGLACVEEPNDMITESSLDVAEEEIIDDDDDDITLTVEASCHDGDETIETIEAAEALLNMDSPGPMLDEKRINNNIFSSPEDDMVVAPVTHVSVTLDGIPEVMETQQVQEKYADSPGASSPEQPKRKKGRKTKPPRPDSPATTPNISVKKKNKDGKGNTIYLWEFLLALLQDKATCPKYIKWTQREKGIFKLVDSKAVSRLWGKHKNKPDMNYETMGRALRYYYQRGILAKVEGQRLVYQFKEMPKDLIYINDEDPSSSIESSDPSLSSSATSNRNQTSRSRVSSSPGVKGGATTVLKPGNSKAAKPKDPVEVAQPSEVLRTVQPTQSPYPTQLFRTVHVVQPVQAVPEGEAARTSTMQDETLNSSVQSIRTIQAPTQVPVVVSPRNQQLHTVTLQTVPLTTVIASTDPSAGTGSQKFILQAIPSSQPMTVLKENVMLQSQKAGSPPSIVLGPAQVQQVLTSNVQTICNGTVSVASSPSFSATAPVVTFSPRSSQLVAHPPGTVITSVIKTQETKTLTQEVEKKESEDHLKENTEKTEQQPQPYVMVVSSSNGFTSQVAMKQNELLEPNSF
Summary of the method: as §1

EHF = target: T5, EHF (Homo sapiens, UniProt Q9NZC4 1-300)
T5 sequence: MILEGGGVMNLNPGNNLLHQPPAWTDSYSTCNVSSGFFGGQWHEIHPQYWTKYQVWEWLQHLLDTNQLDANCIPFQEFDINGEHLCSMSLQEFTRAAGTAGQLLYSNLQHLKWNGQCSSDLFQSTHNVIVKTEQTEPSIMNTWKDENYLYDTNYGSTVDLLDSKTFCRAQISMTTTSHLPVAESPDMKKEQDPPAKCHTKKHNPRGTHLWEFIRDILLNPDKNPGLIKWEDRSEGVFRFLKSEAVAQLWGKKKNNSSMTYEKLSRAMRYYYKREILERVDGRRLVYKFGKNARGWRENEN
Summary of the method: as §1

SPI1 = SPI1 (Homo sapiens, UniProt P17947 1-270)
Summary of the method: as §1

SPIB = SPIB (Homo sapiens, UniProt Q01892 1-262)
SPIB, sequence (Q01892 whole entry): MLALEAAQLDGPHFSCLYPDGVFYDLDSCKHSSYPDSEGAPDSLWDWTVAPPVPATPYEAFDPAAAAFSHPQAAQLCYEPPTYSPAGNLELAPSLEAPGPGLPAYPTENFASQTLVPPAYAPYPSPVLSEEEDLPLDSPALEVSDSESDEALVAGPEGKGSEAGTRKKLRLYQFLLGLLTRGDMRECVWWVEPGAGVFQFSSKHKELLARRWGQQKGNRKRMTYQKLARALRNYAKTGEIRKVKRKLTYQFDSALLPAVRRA
Summary of the method: as §1

ELK3 = target: T6, ELK3 (Homo sapiens, UniProt P41970 1-407)
T6 sequence: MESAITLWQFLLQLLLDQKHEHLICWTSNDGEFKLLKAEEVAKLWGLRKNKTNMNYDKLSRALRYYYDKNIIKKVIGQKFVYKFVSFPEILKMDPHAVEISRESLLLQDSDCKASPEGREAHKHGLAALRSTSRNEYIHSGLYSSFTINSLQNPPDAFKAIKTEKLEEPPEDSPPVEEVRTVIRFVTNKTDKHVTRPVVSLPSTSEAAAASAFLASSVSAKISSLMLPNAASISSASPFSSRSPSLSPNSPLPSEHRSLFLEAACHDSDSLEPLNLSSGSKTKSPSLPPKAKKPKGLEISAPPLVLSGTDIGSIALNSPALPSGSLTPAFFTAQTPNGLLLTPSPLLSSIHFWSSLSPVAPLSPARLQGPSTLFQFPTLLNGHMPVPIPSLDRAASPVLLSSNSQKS
Summary of the method: as §1

GTGTTC
binding signal (FLI1): 1.13 fold enrichment (6-mer frequency, TF over GST control) | binding signal (ELK1): 1.25 fold enrichment (6-mer frequency, TF over GST control) | binding signal (GABPA): 1.26 fold enrichment (6-mer frequency, TF over GST control) | binding signal (ERG): 1.22 fold enrichment (6-mer frequency, TF over GST control) | binding signal (ELF1): 1.1 fold enrichment (6-mer frequency, TF over GST control) | binding signal (EHF): 1.15 fold enrichment (6-mer frequency, TF over GST control) | binding signal (SPI1): 1.28 fold enrichment (6-mer frequency, TF over GST control) | binding signal (SPIB): 1.09 fold enrichment (6-mer frequency, TF over GST control) | binding signal (ELK3): 1.1 fold enrichment (6-mer frequency, TF over GST control)
